How the values were obtained:
Test in all cases: DAPPL (digital affinity profiling via proximity ligation, sequencing); 10 mM Tris-HCl pH 7.5, 50 mM NaCl, 1 mM DTT, 4% glycerol, room temperature, 30 min; GST-TFs on glutathione beads, 16-mer random dsDNA library, 0.1% formaldehyde crosslink after washing; high values mean tight binding
FEV = molecular target: T1, FEV (Homo sapiens, UniProt Q99581 1-238); conditions: protein: recombinant; tags: N-terminal GST; dsDNA, one strand shown
T1 sequence: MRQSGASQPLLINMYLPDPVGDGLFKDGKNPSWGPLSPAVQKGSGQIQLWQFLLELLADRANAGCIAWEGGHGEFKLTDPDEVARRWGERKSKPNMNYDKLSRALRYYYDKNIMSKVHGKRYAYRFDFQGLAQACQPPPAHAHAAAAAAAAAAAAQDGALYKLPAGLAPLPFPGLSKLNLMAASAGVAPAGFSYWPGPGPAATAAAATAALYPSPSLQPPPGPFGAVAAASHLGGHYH
How it was run: (§1)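 Pools of DNA-barcoded human transcription factors, expressed in yeast as GST fusions on glutathione beads and combined with a tag-only sample, were incubated with 200 nmole of a 16-mer random double-stranded DNA library. Incubation took 30 min at room temperature in Tris/NaCl/DTT/glycerol buffer and was followed by washing, 0.1% formaldehyde crosslinking, proximity ligation (BsaI/T4 ligase, 1 h, 37 °C), PCR amplification and sequencing on an Illumina NextSeq500. Binding signal is the ratio of a hexamer's read frequency for a factor to its frequency for the tag-only sample.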

ETV5 = ETV5 (Homo sapiens, UniProt P41161 1-510); conditions: protein: recombinant; tags: N-terminal GST; dsDNA, one strand shown
Chain of ETV5 (P41161 whole entry): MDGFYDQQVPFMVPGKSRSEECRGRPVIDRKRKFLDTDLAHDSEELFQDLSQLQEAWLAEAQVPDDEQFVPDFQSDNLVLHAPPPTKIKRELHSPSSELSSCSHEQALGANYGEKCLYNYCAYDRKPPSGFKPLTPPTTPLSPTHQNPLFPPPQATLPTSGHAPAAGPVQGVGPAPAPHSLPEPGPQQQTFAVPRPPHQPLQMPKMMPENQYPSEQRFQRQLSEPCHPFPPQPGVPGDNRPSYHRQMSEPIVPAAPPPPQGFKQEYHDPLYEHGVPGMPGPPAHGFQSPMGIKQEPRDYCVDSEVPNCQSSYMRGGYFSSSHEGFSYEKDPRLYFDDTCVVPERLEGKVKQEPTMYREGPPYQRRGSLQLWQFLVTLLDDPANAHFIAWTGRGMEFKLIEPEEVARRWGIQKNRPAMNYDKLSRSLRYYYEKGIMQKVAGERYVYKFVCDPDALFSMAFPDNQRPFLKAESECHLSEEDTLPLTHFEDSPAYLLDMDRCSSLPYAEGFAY
How it was run: as §1

HSF1 = HSF1 (Homo sapiens, UniProt Q00613 1-529); conditions: protein: recombinant; tags: N-terminal GST; chain copies: 3; dsDNA, one strand shown
Chain of HSF1 (Q00613 whole entry): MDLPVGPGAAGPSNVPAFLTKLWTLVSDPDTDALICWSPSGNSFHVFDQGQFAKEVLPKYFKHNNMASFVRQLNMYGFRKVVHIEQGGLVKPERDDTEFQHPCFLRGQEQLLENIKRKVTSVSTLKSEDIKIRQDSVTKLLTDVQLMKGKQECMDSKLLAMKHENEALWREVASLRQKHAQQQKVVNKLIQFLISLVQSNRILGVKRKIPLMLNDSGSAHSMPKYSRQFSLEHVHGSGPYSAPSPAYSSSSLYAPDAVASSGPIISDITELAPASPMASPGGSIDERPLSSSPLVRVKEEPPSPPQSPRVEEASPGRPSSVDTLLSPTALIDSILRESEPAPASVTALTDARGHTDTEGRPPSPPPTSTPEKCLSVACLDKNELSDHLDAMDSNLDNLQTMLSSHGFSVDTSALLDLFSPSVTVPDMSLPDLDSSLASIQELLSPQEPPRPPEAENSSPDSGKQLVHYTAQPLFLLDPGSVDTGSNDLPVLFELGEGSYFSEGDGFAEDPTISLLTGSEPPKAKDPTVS
How it was run: as §1

SPIC = molecular target: T2, SPIC (Homo sapiens, UniProt Q8N5J4 1-248); conditions: protein: recombinant; tags: N-terminal GST; dsDNA, one strand shown
T2 sequence: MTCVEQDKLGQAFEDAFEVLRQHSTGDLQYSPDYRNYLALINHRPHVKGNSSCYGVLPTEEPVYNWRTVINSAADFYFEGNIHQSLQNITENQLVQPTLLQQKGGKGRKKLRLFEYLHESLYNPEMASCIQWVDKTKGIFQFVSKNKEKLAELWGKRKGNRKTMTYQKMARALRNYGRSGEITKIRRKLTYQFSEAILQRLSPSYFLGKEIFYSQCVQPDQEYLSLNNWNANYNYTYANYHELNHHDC
How it was run: as §1

ELF4 = ELF4 (Homo sapiens, UniProt Q99607 1-663); conditions: protein: recombinant; tags: N-terminal GST; dsDNA, one strand shown
Chain of ELF4 (Q99607 whole entry): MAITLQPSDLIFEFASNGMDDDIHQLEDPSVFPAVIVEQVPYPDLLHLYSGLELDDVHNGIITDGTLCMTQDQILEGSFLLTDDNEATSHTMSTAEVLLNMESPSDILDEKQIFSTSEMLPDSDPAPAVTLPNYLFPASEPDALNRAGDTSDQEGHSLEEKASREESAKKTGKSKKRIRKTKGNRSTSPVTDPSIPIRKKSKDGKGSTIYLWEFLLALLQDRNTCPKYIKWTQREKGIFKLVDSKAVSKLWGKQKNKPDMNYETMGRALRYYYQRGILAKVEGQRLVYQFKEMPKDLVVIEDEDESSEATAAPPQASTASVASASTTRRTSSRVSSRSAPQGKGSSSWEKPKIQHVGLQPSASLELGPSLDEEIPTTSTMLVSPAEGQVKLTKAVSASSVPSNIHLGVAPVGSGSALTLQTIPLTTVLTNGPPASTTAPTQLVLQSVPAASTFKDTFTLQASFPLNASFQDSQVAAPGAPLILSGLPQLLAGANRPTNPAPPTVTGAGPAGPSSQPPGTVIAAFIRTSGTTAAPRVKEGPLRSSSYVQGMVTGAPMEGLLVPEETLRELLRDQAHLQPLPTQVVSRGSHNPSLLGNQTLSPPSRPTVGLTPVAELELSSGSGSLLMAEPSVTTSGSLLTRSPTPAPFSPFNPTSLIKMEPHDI
How it was run: as §1

ELK4 = molecular target: T3, ELK4 (Homo sapiens, UniProt P28324-2 1-405); conditions: protein: recombinant; tags: N-terminal GST; dsDNA, one strand shown
T3 sequence: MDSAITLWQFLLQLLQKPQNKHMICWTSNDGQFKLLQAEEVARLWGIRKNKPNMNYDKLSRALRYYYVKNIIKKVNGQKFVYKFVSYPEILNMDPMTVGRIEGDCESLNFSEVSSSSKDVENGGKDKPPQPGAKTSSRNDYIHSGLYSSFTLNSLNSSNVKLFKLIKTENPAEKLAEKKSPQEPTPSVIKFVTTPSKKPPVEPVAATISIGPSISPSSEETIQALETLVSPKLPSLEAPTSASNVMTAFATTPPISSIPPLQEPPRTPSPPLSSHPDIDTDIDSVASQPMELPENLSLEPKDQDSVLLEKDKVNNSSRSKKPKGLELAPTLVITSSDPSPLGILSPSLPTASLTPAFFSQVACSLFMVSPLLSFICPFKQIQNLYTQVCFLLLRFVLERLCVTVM
How it was run: as §1

ETV2 = molecular target: T4, ETV2 (Homo sapiens, UniProt O00321 1-342); conditions: protein: recombinant; tags: N-terminal GST; dsDNA, one strand shown
T4 sequence: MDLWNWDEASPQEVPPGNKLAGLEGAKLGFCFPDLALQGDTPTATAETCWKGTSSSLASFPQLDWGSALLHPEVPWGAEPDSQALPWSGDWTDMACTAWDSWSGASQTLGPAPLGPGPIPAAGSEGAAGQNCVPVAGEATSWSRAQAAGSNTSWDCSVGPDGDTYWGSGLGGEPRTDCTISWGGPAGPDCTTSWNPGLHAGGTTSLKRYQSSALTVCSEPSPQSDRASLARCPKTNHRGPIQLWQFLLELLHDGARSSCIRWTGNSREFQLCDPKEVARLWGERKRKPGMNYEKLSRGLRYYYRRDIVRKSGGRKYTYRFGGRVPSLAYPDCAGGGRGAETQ
How it was run: as §1

ELF3 = molecular target: T5, ELF3 (Homo sapiens, UniProt P78545 1-371); conditions: protein: recombinant; tags: N-terminal GST; dsDNA, one strand shown
T5 sequence: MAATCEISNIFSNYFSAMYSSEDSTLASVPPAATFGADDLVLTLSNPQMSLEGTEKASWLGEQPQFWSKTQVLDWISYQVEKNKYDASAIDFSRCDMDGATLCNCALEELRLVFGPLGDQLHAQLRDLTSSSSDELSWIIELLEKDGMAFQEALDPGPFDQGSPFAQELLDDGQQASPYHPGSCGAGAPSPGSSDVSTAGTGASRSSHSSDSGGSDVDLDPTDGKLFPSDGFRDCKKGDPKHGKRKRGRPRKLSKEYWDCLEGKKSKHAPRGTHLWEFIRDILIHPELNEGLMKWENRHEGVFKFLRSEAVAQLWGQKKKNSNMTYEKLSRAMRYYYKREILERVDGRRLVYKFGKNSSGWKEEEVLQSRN
How it was run: as §1

CRX = CRX (Homo sapiens, UniProt O43186 1-299); conditions: protein: recombinant; tags: N-terminal GST; dsDNA, one strand shown
Chain of CRX (O43186 whole entry): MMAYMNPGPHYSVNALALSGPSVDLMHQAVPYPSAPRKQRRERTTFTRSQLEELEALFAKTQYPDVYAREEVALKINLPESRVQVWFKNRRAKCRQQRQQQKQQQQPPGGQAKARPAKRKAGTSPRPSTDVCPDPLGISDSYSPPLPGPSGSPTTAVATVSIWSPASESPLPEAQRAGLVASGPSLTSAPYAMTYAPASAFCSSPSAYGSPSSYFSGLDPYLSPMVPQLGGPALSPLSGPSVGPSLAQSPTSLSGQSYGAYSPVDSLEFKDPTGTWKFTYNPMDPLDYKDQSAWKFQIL
How it was run: as §1

ETV1 = ETV1 (Homo sapiens, UniProt P50549 1-477); conditions: protein: recombinant; tags: N-terminal GST; dsDNA, one strand shown
Chain of ETV1 (P50549 whole entry): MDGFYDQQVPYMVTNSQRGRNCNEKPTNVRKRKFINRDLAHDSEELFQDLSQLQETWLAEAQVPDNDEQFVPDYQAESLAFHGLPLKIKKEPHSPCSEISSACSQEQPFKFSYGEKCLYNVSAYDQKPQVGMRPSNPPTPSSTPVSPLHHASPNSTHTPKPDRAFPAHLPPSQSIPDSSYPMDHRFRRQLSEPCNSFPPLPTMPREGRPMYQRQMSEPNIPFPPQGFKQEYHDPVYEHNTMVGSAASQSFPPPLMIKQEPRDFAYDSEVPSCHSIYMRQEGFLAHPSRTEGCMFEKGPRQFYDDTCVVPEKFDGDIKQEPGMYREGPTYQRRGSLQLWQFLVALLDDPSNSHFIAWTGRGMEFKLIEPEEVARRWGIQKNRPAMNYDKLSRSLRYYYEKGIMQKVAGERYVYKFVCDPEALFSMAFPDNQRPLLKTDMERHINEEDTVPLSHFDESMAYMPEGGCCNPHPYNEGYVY
How it was run: as §1

| Sequence | binding signal (FEV) | binding signal (ETV5) | binding signal (HSF1) | binding signal (SPIC) | binding signal (ELF4) | binding signal (ELK4) | binding signal (ETV2) | binding signal (ELF3) | binding signal (CRX) | binding signal (ETV1) |
| --- | --- | --- | --- | --- | --- | --- | --- | --- | --- | --- |
| CCCCTC | 1.41 fold enrichment (6-mer frequency, TF over GST control) | 1.37 fold enrichment (6-mer frequency, TF over GST control) | 1.13 fold enrichment (6-mer frequency, TF over GST control) | 1.17 fold enrichment (6-mer frequency, TF over GST control) | 1.48 fold enrichment (6-mer frequency, TF over GST control) | 1.5 fold enrichment (6-mer frequency, TF over GST control) | 1.49 fold enrichment (6-mer frequency, TF over GST control) | 1.35 fold enrichment (6-mer frequency, TF over GST control) | 1.14 fold enrichment (6-mer frequency, TF over GST control) | 1.51 fold enrichment (6-mer frequency, TF over GST control) |
| ATGGTT | 1.34 fold enrichment (6-mer frequency, TF over GST control) | 1.31 fold enrichment (6-mer frequency, TF over GST control) | 1.25 fold enrichment (6-mer frequency, TF over GST control) | 1.33 fold enrichment (6-mer frequency, TF over GST control) | 1.32 fold enrichment (6-mer frequency, TF over GST control) | 1.42 fold enrichment (6-mer frequency, TF over GST control) | 1.24 fold enrichment (6-mer frequency, TF over GST control) | 1.38 fold enrichment (6-mer frequency, TF over GST control) | 1.17 fold enrichment (6-mer frequency, TF over GST control) | 1.42 fold enrichment (6-mer frequency, TF over GST control) |
| GTTAAC | 1.18 fold enrichment (6-mer frequency, TF over GST control) | 1.19 fold enrichment (6-mer frequency, TF over GST control) | 1.02 fold enrichment (6-mer frequency, TF over GST control) | 1.11 fold enrichment (6-mer frequency, TF over GST control) | 1.19 fold enrichment (6-mer frequency, TF over GST control) | 1.25 fold enrichment (6-mer frequency, TF over GST control) | 1.2 fold enrichment (6-mer frequency, TF over GST control) | 1.21 fold enrichment (6-mer frequency, TF over GST control) | 1.15 fold enrichment (6-mer frequency, TF over GST control) | 1.2 fold enrichment (6-mer frequency, TF over GST control) |
| TATGCT | 1.24 fold enrichment (6-mer frequency, TF over GST control) | 1.39 fold enrichment (6-mer frequency, TF over GST control) | 1.41 fold enrichment (6-mer frequency, TF over GST control) | 1.6 fold enrichment (6-mer frequency, TF over GST control) | 1.31 fold enrichment (6-mer frequency, TF over GST control) | 1.4 fold enrichment (6-mer frequency, TF over GST control) | 1.3 fold enrichment (6-mer frequency, TF over GST control) | 1.37 fold enrichment (6-mer frequency, TF over GST control) | 1.51 fold enrichment (6-mer frequency, TF over GST control) | 1.29 fold enrichment (6-mer frequency, TF over GST control) |
| AAGATT | 1.06 fold enrichment (6-mer frequency, TF over GST control) | 1.25 fold enrichment (6-mer frequency, TF over GST control) | 2.11 fold enrichment (6-mer frequency, TF over GST control) | 1.12 fold enrichment (6-mer frequency, TF over GST control) | 1.22 fold enrichment (6-mer frequency, TF over GST control) | 1.35 fold enrichment (6-mer frequency, TF over GST control) | 1.16 fold enrichment (6-mer frequency, TF over GST control) | 1.08 fold enrichment (6-mer frequency, TF over GST control) | 2.4 fold enrichment (6-mer frequency, TF over GST control) | 1.18 fold enrichment (6-mer frequency, TF over GST control) |
| TAAAAA | 1.29 fold enrichment (6-mer frequency, TF over GST control) | 1.3 fold enrichment (6-mer frequency, TF over GST control) | 1.56 fold enrichment (6-mer frequency, TF over GST control) | 1.34 fold enrichment (6-mer frequency, TF over GST control) | 1.45 fold enrichment (6-mer frequency, TF over GST control) | 1.34 fold enrichment (6-mer frequency, TF over GST control) | 1.4 fold enrichment (6-mer frequency, TF over GST control) | 1.33 fold enrichment (6-mer frequency, TF over GST control) | 1.82 fold enrichment (6-mer frequency, TF over GST control) | 1.26 fold enrichment (6-mer frequency, TF over GST control) |
| ATGCTC | 1.39 fold enrichment (6-mer frequency, TF over GST control) | 1.41 fold enrichment (6-mer frequency, TF over GST control) | 1.43 fold enrichment (6-mer frequency, TF over GST control) | 1.47 fold enrichment (6-mer frequency, TF over GST control) | 1.46 fold enrichment (6-mer frequency, TF over GST control) | 1.32 fold enrichment (6-mer frequency, TF over GST control) | 1.37 fold enrichment (6-mer frequency, TF over GST control) | 1.47 fold enrichment (6-mer frequency, TF over GST control) | 1.38 fold enrichment (6-mer frequency, TF over GST control) | 1.42 fold enrichment (6-mer frequency, TF over GST control) |

Source: PMC7862700, “An all-to-all approach to the identification of sequence-specific readers for epigenetic DNA modifications on cytosine”
